Screens (PubChem BioAssay)
WRN inhibitor: WRN helicase (human) inhibition | 360,000 compounds, 0.46% hits | Q14191 | Potency, µM (titrated, usually from 114 µM), usual class: inhibitors | WRN helicase unwinding, fluorescent forked duplex, kinetic; also: nearly all actives have a fitted effect of over 55% in size
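Fluorescence dequenching readout, ex 525 nm/em 598 nm, kinetic mode: forked duplex DNA (100 nM final) with adjacent fluorophore and quencher unwound by WRN (20 nM final) with 2 mM ATP. Compound preincubation 15 min, room temperature.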
FEN1 inhibitor: inhibitors of human flap endonuclease 1 | Recombinant FEN1 flap cleavage, fluorescence, 15 min | Potency, µM (doses to about 114 µM), actives largely listed as inhibitors | 390,000 compounds, 0.35% hits | AID 588795; also: nearly all actives have a fitted effect of over 65% in size
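Reaction started by adding substrate (50 nM final) to 10 nM enzyme after 15 min room-temperature compound preincubation. Reads at 0 and 15 min, with data normalized and fitted to a four-parameter Hill equation.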
POLI inh: inhibitors of human DNA polymerase iota. Q9UNA4. Pol iota fluorescent replication assay, 10 min. Potency, µM (top dose mostly 115 µM), hits mostly inhibitors. 390,000 compounds, 1% hits. AID 588590
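Pol iota at 10 nM preincubated 15 min with compounds at room temperature; reaction started with fluorescent substrate, 50 nM final. Fluorescence read kinetically at 0 and 10 min; buffer-only wells as negative control.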
Pol kappa inh-1: DNA polymerase kappa (human) inhibition; AID 588579; Q9UBT6; Potency, µM (doses to about 107 µM), actives largely listed as inhibitors; 400,000 compounds, 0.53% hits; purified Pol kappa, fluorescent DNA synthesis assay, 10 min
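Fluorescent qHTS in 1536-well format: enzyme (10 nM) and compound sat 15 min at room temperature before 50 nM substrate (final) was added. Signal taken at 0 and 10 min; no-enzyme buffer wells were negative controls.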
Pol eta inh-1: inhibitors of human DNA polymerase eta; recombinant Pol eta, fluorescent DNA replication assay; Q9Y253; AID 588591; 390,000 compounds, 1.2% hits; Potency, µM (top dose mostly 114 µM), hits mostly inhibitors
Target sequence (Q9Y253 whole entry, looked up): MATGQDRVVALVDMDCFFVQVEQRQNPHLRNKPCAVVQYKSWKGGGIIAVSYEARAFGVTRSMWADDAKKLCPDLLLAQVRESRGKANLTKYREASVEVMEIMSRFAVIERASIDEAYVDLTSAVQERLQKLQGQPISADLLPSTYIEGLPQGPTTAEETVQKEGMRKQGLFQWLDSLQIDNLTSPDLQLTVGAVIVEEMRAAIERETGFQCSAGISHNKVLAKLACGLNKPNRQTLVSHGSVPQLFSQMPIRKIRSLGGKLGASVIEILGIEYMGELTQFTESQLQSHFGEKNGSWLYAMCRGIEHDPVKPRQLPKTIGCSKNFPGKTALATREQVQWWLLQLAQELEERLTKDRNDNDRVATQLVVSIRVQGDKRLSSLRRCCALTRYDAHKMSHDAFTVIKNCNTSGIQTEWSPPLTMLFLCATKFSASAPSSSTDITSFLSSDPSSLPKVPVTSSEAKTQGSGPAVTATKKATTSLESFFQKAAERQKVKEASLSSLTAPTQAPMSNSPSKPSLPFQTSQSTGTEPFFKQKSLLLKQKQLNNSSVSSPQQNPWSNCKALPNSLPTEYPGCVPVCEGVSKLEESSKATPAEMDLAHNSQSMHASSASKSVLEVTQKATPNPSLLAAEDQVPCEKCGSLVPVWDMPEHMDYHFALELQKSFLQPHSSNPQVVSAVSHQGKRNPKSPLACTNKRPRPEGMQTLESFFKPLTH
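Fluorescent replication assay: 50 nM final substrate added after a 15 min room-temperature compound preincubation with 10 nM enzyme. Signal taken at 0 min and again at 10 min.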
POLB inh: inhibitors of human DNA polymerase beta. Potency, µM (top dose mostly 114 µM), usual class: inhibitors. AID 485314. Pol beta primer extension/strand displacement, fluorescence kinetic. 340,000 compounds, 1.3% hits. P06746
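Curves were derived by four-parameter Hill fits of normalized qHTS data. The kinetic fluorescent primer-extension read was taken at 0 and 10 min after 50 nM substrate, following a 15 min room-temperature preincubation of 10 nM enzyme with compounds.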
GALK confirm: confirmation of human galactokinase (GALK) inhibitors | shares compounds with Pol eta inh-1 | purified GALK, Kinase-Glo ATP depletion luminescence | Potency, µM (series often up to 115 µM), most hits filed as inhibitors | 150 compounds, 70% hits
Redox cycling: redox cycling activity in phenol red-HRP assay. shares compounds with Pol eta inh-1. Phenol red-HRP H2O2 redox cycling, absorbance 600 nm. Potency, µM (top dose mostly 115 µM), actives largely listed as inhibitors. 150 compounds, 40% hits. AID 2035
HEK293 tox: HEK-293 cytotoxicity, GALK inhibitor secondary | Potency, µM (series often up to 46.1 µM), hits mostly inhibitors | HEK-293 viability, ATP luminescence (CellTiter-Glo), 24/48 h | 170 compounds, 10% hits | shares compounds with Pol eta inh-1 | AID 2547
Pol kappa inh-2: confirmation of human DNA polymerase kappa inhibitors; purified Pol-kappa, fluorescent strand-displacement substrate; Potency, µM, usual class: inhibitors; shares compounds with Pol eta inh-1; 920 compounds, 76% hits
Pol eta inh-2: Pol eta (human) inhibition, cherry-pick confirmation; Pol eta primer extension, TAMRA/BHQ fluorescence, 10 min; 2,600 compounds, 64% hits; Potency, µM, actives largely listed as inhibitors; AID 720502; shares compounds with Pol eta inh-1
A number is an active result; - = inactive; ? = inconclusive; . = not tested or not shown; [ ] = dose if it differs, or a comment. In the library only some 2.4% were active in any assay of this set; here they are far more common. Calls follow the shape of the dose curve; as a rule, active = well fitted curve in the direction sought with a large enough effect; inconclusive = small, poorly fitted or top-dose-only effect, or another doubt; inactive = no such curve, though single readings can be large; an effect the other way counts as inactive or inconclusive.

SMILES | WRN inhibitor | FEN1 inhibitor | POLI inh | Pol kappa inh-1 | Pol eta inh-1 | POLB inh | Pol eta inh-2 | others
O=C(Nc1sc2c(c1C(=O)O)CCC2)c1ccccc1 | ? | - | ? | ? | 13µM | 20µM | 76
CCS(=O)(=O)c1ncc(Cl)c(C(=O)N2CCN(c3cccc(Cl)c3)CC2)n1 | . | - | - | - | - | - | .
O=C(/C=C/c1ccco1)NC(=S)Nc1ccccc1O | -[11.6 µM] | - | ? | ? | - | 22.4µM | ?
CCOC(=O)c1c(C)oc2ncnc(Nc3ccc(F)cc3Cl)c12 | . | - | - | - | - | - | .
CCN(CC)S(=O)(=O)c1ccc(N2CCOCC2)c(NC(=O)c2cccc3ccccc23)c1 | - | - | - | - | - | - | .
CCCCC(CC)CNC(=O)c1ccc(Cn2c(=O)[nH]c3cc(OC)c(OC)cc3c2=O)cc1 (stereo not drawn) | . | - | - | - | - | - | .
CC(=O)c1ccc(S(=O)(=O)Nc2ccc(-n3cnnn3)cc2)cc1 | -[11.6 µM] | - | 40µM | - | 32µM | . | ?
COCC(=O)N1c2nc(-c3ccco3)nn2C2(CCCCC2)[C@@H]2CCCC[C@@H]21 | . | - | - | - | - | - | .
CCN1/C(=C/c2cccc[n+]2C)Sc2ccc(OC)cc21 | -[11.6 µM] | ? | ? | - | - | ? | .
CCCCn1c(NC(C)=O)c(C#N)c2nc3ccccc3nc21 | - | - | ? | - | - | - | .
CC1(C)S[C@@H]2[C@H](NC(=O)[C@H](N)c3ccc(O)cc3)C(=O)N2[C@H]1C(=O)O | . | - | ? | 50.1µM | ? | - | 37.9
COc1ccc(-c2nn(-c3ccccc3)cc2/C=C2/SC(=S)N(CCC(=O)O)C2=O)cc1 | 50.1µM | 79.4µM | ? | - | 22.4µM | 31.6µM | . | Pol kappa inh-2=16.8
CC1CCN(S(=O)(=O)c2ccc(NC(=O)Cc3cccs3)cc2)CC1 | ? | - | ? | ? | ? | 14.1µM | ?
Cc1ccc(Cl)cc1N1CCN(C(=O)CN(c2ccccc2)S(=O)(=O)N(C)C)CC1 | -[11.6 µM] | - | 25µM | ? | 50µM | 10µM | . | Pol kappa inh-2=?
O=C(O)c1cc(-c2ccc(/C=N/NC(=S)Nc3ccccc3)o2)ccc1Cl | ? | - | 35.5µM | 79.4µM | 20µM | 28.2µM | ? | Pol kappa inh-2=75.2
O=C1Nc2ccccc2C1=O | - | - | - | - | - | . | .
CCN(CC)CCC(c1ccc(N(C)C)cc1)c1c(OC)cc(OC)c2c1OC(=O)CC2c1ccc(N(C)C)cc1 (stereo not drawn) | . | - | - | - | . | . | .
O=C(Nc1nc(-c2cccs2)cs1)C1CC(=O)N(c2ccc3c(c2)OCCO3)C1 (stereo not drawn) | . | - | - | - | . | . | .
NC(N)=NCCC[C@H](N)C(=O)N1CCC[C@H]1C(=O)N1CCC[C@H]1C(=O)NCC(=O)N[C@@H](Cc1ccccc1)C(=O)N[C@@H](CO)C(=O)N1CCC[C@H]1C(=O)N[C@@H](Cc1ccccc1)C(=O)O | . | . | . | - | . | . | .
COc1cc2c(cc1NS(=O)(=O)c1cccc(C#N)c1)n(C)c(=O)n2C | . | - | - | - | - | - | .
COc1ccc(-c2ccc(CN3C(C)C(=O)N(Cc4cn(CCC5OCCO5)nn4)CCS3(=O)=O)cc2)cc1 (stereo not drawn) | -[11.6 µM] | . | . | . | 28.2µM | . | ? | Pol kappa inh-2=?
CN(C)/[N+]([O-])=N/Oc1cc(ON=[N+]([O-])N2CCN(c3ncccn3)CC2)c([N+](=O)[O-])cc1[N+](=O)[O-] | . | ? | - | - | . | . | .
CN(C)C(=O)c1ccc(-c2ccc3ncnc(NC4CCNCC4)c3c2)cc1 | . | . | . | - | . | . | .
Clc1ccc(/C=C/c2ccc3ccccc3n2)cc1Cl | . | ? | - | - | . | . | .
C=CCOc1ccc(C(c2c(C(=O)O)[nH]c3ccccc23)c2c(C(=O)O)[nH]c3ccccc23)cc1 | ? | - | 17.8µM | 79.4µM | 31.6µM | 20µM | ? | Pol kappa inh-2=?
SMILES | WRN inhibitor | FEN1 inhibitor | POLI inh | Pol kappa inh-1 | Pol eta inh-1 | POLB inh | Pol eta inh-2 | others
O=C(O)c1ccc(Nc2ncc([N+](=O)[O-])cc2[N+](=O)[O-])cc1 | -[11.6 µM] | - | ? | - | 31.6µM | - | 67.5
CCC(=O)N1CCc2cc(Br)cc(S(=O)(=O)CCC(=O)NCCc3ccccc3Cl)c21 | . | - | - | - | ? | ? | 76 | Pol kappa inh-2=34
CO[C@H]1C[C@@H]2CC[C@@H](C)[C@@](O)(O2)C(=O)C(=O)N2CCCC[C@H]2C(=O)O[C@H]([C@H](C)C[C@@H]2CC[C@@H](OC(=O)C(C)(CO)CO)[C@H](OC)C2)CC(=O)[C@H](C)/C=C(\C)[C@@H](O)[C@@H](OC)C(=O)[C@H](C)C[C@H](C)/C=C/C=C/C=C/1C | . | . | . | -[19.4 µM] | . | . | .
O=c1c2ccccc2[nH]c2ccc(O)cc12 | 50.1µM | ? | ? | 79.4µM | 17.8µM | 17.8µM | 53.6
Cc1ccc(NC(=O)Cn2c(=O)n(CCC(=O)NCc3ccc4c(c3)OCO4)c(=O)c3sccc32)c(C)c1 | . | - | - | - | - | ? | .
CCN(CC)CC(=O)c1c(C)n(C)c2ccc(OC)cc12 | . | - | ? | - | . | . | .
COc1ccc(-n2c(NC(=O)c3ccco3)c(C#N)c3nc4ccccc4nc32)cc1 | 50µM | ? | - | - | 20µM | - | 85 | Pol kappa inh-2=67
Nc1nc(Cl)nc2c1ncn2[C@@H]1O[C@H](COP(=O)(O)OP(=O)(O)OP(=O)(O)O)[C@@H](O)[C@H]1O | . | . | . | - | . | . | .
Cc1cccc(NC(=O)/C(=C\c2ccc([N+](=O)[O-])o2)NC(=O)c2ccc(Cl)cc2)c1 | -[11.6 µM] | - | ? | ? | 10µM | 10µM | ?
CN(C)C(=O)n1nnnc1Cc1ccc(-c2ccccc2)cc1 | . | . | . | - | . | . | .
COc1ccccc1N1CCN(S(=O)(=O)c2c(C)sc3ncn(CC(=O)N(C)c4ccc(Cl)cc4)c(=O)c23)CC1 | . | - | - | - | - | - | .
Cc1cc(S(=O)(=O)Nc2nc(CN3CCOCC3)nc3sc4c(c23)CCC4)cc(C)c1C | ? | - | 25.1µM | ? | 17.8µM | . | ? | Pol kappa inh-2=?
COc1ccc(-c2nc3sc(CCNC(=O)C(=O)Nc4ccc(OC)c(OC)c4)c(C)n3n2)cc1 | . | - | - | - | - | - | .
Cc1cccc(OCC(=O)OCc2cc(=O)n3nc(-c4cccs4)sc3n2)c1 | . | - | ? | ? | ? | 25µM | ?
